These results are taken from publication PMC11995724, “Antibiotic target discovery by integrated phenotypic and activity-based profiling of electrophilic fragments” (Cell chemical biology, 2025).

In all, about 3,200 compounds went through this assay and about 75 (2%) showed an effect of 50% or more. What follows is part of a selection rich in strong results, with near analogues and random picks from the rest.

The experiment has as its system T1, S. aureus MSSA476.
T1 construct: MSSA476
Set-up: species or system S. aureus MSSA476 (TSB) or V. cholerae SAD30 (LB); 384-well bacterial growth screen at 25 uM, OD600 relative to DMSO control. As to conditions: relative growth, OD600, TSB; 25 µM; inhibitor.
For the compound `CC(Cl)C(=O)NC(c1ccc(F)cc1)c1cnn(C)c1` (stereo not drawn) [7-C19, 2-chloro-N-[(4-fluorophenyl)(1-methyl-1H-pyrazol-4-yl)methyl]propanamide], the “% of control remaining” value was 93.2496%.
The value for `CCN1C(=O)CC[C@H](CNC(=O)C(C)Cl)[C@H]1c1cnn(C)c1` (mixture of isomers) [6-L13, rac-2-chloro-N-{[(2R,3S)-1-ethyl-2-(1-methyl-1H-pyrazol-4-yl)-6-oxopiperidin-3-yl]methyl}propanamide] was 89.122%; that for `NC(=O)c1ccc(NC(=O)CCl)cc1` [4-P04, 4-(2-chloroacetamido)benzamide] was 95.2835%.
For `Cl.O=C(CCl)c1ccncc1` [10-M09, 2-chloro-1-(pyridin-4-yl)ethan-1-one hydrochloride] the value was 111.875%.
As to `Cc1cccc(-n2c(C)cc(C(=O)CCl)c2C)c1` [10-A22, 2-chloro-1-[2,5-dimethyl-1-(3-methylphenyl)-1H-pyrrol-3-yl]ethan-1-one], the “% of control remaining” value worked out at 138.438%.
On to `COc1cc(NC(=O)CCl)cc(OC)c1` [4-G09, 2-chloro-N-(3,5-dimethoxyphenyl)acetamide], for which the “% of control remaining” value is 119.295%.
The value for `CC(C)NC(=O)C(C#N)=Cc1cccc(Cl)c1Cl` [9-C07, 2-cyano-3-(2,3-dichlorophenyl)-N-(propan-2-yl)prop-2-enamide] was 109.963%.
With `N#Cc1ccc(N2C(=O)C=CC2=O)cc1` [10-B09, 4-(2,5-dioxo-2,5-dihydro-1H-pyrrol-1-yl)benzonitrile], the “% of control remaining” value is 133.438%.
The value for `O=C(CCl)NCC1CCCN(C(=O)C(F)(F)F)C1` (stereo not drawn) [7-N18, 2-chloro-N-{[1-(2,2,2-trifluoroacetyl)piperidin-3-yl]methyl}acetamide] was 107.378%; that for `O=C1C=CC(=O)N1c1ccc(OC(F)(F)F)cc1` [10-J19, 1-[4-(trifluoromethoxy)phenyl]-2,5-dihydro-1H-pyrrole-2,5-dione] was 5.9375%; that for `CC(c1ccc(C(F)(F)F)cc1F)N(C)C(=O)CCl` (stereo not drawn) [7-P18, 2-chloro-N-{1-[2-fluoro-4-(trifluoromethyl)phenyl]ethyl}-N-methylacetamide] was 94.5055%.
The value for `N#CC(=Cc1cccc2ccccc12)C(=O)NCc1ccccc1` [8-O19, N-benzyl-2-cyano-3-(naphthalen-1-yl)prop-2-enamide] was 104.896%.
`Cc1cc(-n2c(C)cc(C(=O)CCl)c2C)no1` [10-C18, 2-chloro-1-[2,5-dimethyl-1-(5-methyl-1,2-oxazol-3-yl)-1H-pyrrol-3-yl]ethan-1-one]: the “% of control remaining” value amounted to 123.125%.
For `CC(NC(=O)C(C#N)=Cc1cccc(Cl)c1Cl)c1ccccc1` (stereo not drawn) [9-N04, 2-cyano-3-(2,3-dichlorophenyl)-N-(1-phenylethyl)prop-2-enamide] the value was 0.5993%; for `CCN(CC)C(=O)c1ccc(NC(=O)CCl)cc1` [4-C05, 4-(2-chloroacetamido)-N,N-diethylbenzamide], 84.9929%.
